Whole data set: some 25,000 sequences, median “ln(normalized median fluorescence intensity)” near 9.7, cut for the highest 2% near 11. The sample as a whole holds a higher share of the highest values than the screen did.
tested on: PfAP2-HC AP2 domain (GST-tagged); experiment: gcPBM binding intensity (ln(normalized median fluorescence intensity)); higher = stronger DNA binding
Summary of the method: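 Using an Agilent 4 × 180k array, primer-extended double-stranded 36-bp intergenic genomic probes and negative controls were exposed for 1 h to GST-fused P. falciparum DNA-binding domains expressed in E. coli. Binding was carried out in 1× PBS with 1% milk, 0.2 mg/ml BSA, 0.5% salmon testes DNA and 0.03% Triton X-100, and protein was detected with Alexa488 anti-GST antibody and a 488 nm scan. Binding intensity is the highest Masliner-normalised natural-log median intensity across replicate spots of either probe orientation.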

| Sequence | gcPBM binding intensity (ln) |
| --- | --- |
| CATATACATACACATACACACATACACCCATACACA [CACACA_site8514] | 10.2 |
| TGATAATAAGCATACACACACACACTAGAAAAAAAA [CACACA_site4558] | 11.5 |
| AAAAAAAAAAGACACACACACACACTAATACATACA [CACACA_site6473] | 11.4 |
| TAACTTGAATGGATATGTACATATATATATATATAT [XGTACX_site5990] | 10 |
| AAAAAAAAAAAACACACACACACACCCATACATACA [CACACA_site707] | 11.4 |
| TAAGAAATAAATAGTACACACATAGACACCCACCGA [CACACA_site1516] | 10.4 |
| TATATTAATAGACACACACACATATTTATATTTATA [CACACA_site6859] | 11.1 |
| ATATTAAACAGACACACACACATATATTTATTTATA [CACACA_site7564] | 10.4 |
| CGCGCACACGGACACACACACACACGGATATAAATA [CACACA_site7102] | 11.3 |
| TAAATTAAAAAACACACACACAAAAAAAAAAAAAAA [CACACA_site2263] | 11.2 |
| AAAAAATTAATAAAAACACACAAAAAAAATAAACAA [CACACA_site1907] | 9.95 |
| ATGATATATAGACACACACACATATTTATATACATT [CACACA_site6404] | 10.9 |
| AAAAAAATAAGACACACACACAAAAAAATAAAAATA [CACACA_site6357] | 10.6 |
| ACTTTTTAATATTTTAGTACACAGTAATTCTTACTA [XGTACX_site1425] | 9.75 |
| CACATACACATACACATACACACGCATAGAAACATA [CACACA_site2136] | 10.5 |
| AATAAATATATGTACACACACAAATATATACATATC [CACACA_site1903] | 10.2 |
| ATATATATTTATAATCGTACGTACCTAACAATACAA [XGTACX_site4510] | 9.62 |
| AAAAAAAACATACATACACACACATAAATATATATA [CACACA_site8864] | 11.4 |
| TATCTCATAGTATACACACACACACGCGCACATATA [CACACA_site6917] | 10.5 |
| CAAGGAACCAGACACACACACATAAATGTATATATA [CACACA_site752] | 10.2 |
| TAATATCATTTATGGGGTACCTCCTATTCTTATTTA [XGTACX_site1839] | 9.64 |
| TTTTAAAAATCTATATGTACACAATACGTCTATAAA [XGTACX_site5787] | 9.54 |
| GTGTAATTTATTGTGTTGCACTTTTTTTTTTTTTTT [GTGCAC_site9644] | 9.84 |
| ATCAAGCACGGACACACACACACACCCAGACCCCCA [CACACA_site4360] | 10.6 |
| AAGGATATAACATACACACACACACGGATATAAATA [CACACA_site7867] | 11 |
| TATATGTTTGAATATACACACAACATATTTATATAT [CACACA_site7832] | 9.74 |
| ATAAAAATATTACGCACACACAAACTTATTCATTAT [CACACA_site1969] | 10.2 |
| TATTTAAAATAATGTGCAAAAGAATAAATAAATAAA [TGCATGCA_negctrl_site194] | 9.74 |
| TATAGATGTATGTACATACACACATATATAAATAAA [CACACA_site1789] | 10 |
| CATATACACGAACACACACACACACGCACAAAAAAA [CACACA_site6376] | 10.6 |

Source: the supplement of paper PMC11417369
